# Shown are actives, neighbours in structure and some others; about 4.6% of the full set was active somewhere.
# D1 potentiator = human D1 dopamine receptor positive modulation. 360,000 compounds, 0.036% hits. P21728. potentiation, % at 10 µM. HEK293 TREx D1 cells, calcium flux, dopamine EC20 potentiation; in the data active = potentiation above about 30%
# TRHR agonist = TRH receptor (human) agonism; P34981; TRHR cells, calcium flux fluo-8, FDSS agonist mode; activation, % at 2 µM; 360,000 compounds, 0.18% hits; AID 493084
# Target sequence (P34981 whole entry, looked up): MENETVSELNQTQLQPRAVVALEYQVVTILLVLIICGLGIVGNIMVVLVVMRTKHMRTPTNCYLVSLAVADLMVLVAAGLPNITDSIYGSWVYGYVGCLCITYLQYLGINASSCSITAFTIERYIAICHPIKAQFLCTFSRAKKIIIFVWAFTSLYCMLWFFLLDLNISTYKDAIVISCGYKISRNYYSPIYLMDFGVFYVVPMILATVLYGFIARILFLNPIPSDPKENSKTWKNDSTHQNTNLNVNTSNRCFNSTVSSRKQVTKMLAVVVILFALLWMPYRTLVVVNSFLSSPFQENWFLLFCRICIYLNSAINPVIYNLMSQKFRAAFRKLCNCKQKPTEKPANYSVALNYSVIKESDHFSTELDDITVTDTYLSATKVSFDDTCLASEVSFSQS
#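 Steps: seed TRHR cells overnight; add fluo-8 no-wash Ca dye, RT 30 min–1.5 h; record 10 s baseline; pin-transfer compounds; monitor fluorescence 1 cycle/s for the agonist window. Calcium increases flag candidate agonists.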
# TRHR PAM = allosterically enhances the human TRH receptor. P34981. TRHR cells, fluo-8 calcium fluorescence, EC20 TRH enhancement. enhancement, % at 2 µM. 360,000 compounds, 0.66% hits; in the data active = enhancement above about 30%
#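 TRHR-expressing cells loaded with fluo-8 calcium dye were read kinetically (ex 480/em 530) during compound addition, then stimulated with an EC20 of TRH (10 nM final). Enhancement of the Gq-mediated intracellular calcium response was scored.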
# D1 antagonist = blocks dopamine activation of the human D1 receptor; P21728; HEK293 TREx D1 cells, calcium flux, dopamine EC80; active compounds read low; activity change, negative = inhibition, % at 10 µM; 360,000 compounds, 3.2% hits; in the data active = activity change below about -30%
#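 After overnight tetracycline induction at 30 C, force-coupled D1 HEK293 cells took up a no-wash calcium dye at room temperature. Compounds were added and monitored 180 s, and the response to EC80 dopamine was then recorded.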
# D1 ag = human D1 receptor agonism. 360,000 compounds, 1% hits. P21728. HEK293 T-REx D1 cells, calcium flux, agonist mode. activation, % at 2 µM
#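 Agonism was scored from calcium flux recorded over 180 s (1 read/s) after pintool compound addition, following a 10-cycle baseline. Cells were inducible force-coupled HEK293 TREx D1, plated overnight at 30 C and loaded with no-wash calcium dye.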
# A number is an active result; i = inactive; nt = no result given; ! = not confirmed by another sample. Rule as the data show it, unless noted: active = activation above about 30%; inactive = the rest.
SMILES,D1 potentiator,TRHR agonist,TRHR PAM,D1 antagonist,D1 ag
CN1CCc2c(sc3c2C(=O)NC(c2cccs2)N3)C1 (stereo unspecified),i,i,i,-48,i
Nc1nonc1C(=O)NCCNCc1ccccc1OCc1ccccc1F,i,i,i,i,i
O=C(COC(=O)c1cc(=O)[nH]c2ccccc12)c1ccccc1,i,i,i,i,i
COc1ccc(-n2nnc3c(SCc4ccccc4)ncnc32)cc1,i,i,i,i,i
COc1ccc(CNC(=O)C2CCN(c3nc4ccc(C)cc4[nH]3)CC2)cc1,i,i,i,i,37.6
CN(Cc1ccccc1)S(=O)(=O)c1ccc(NS(=O)(=O)Cc2ccccc2)cc1,i,i,i,-34.3,i
CCOc1cccc(NC(=O)c2ccc(S(=O)(=O)N(C)C)cc2)c1,i,i,i,-42.5,i
Cc1noc(/C=C/c2cccs2)c1S(=O)(=O)N1CCC(C(=O)NCc2ccccc2Cl)CC1,i,i,i,i,i
Cc1cc(Cl)cc(Cl)c1OCCN1CCCC1,i,i,i,-31.0,i
COc1ccc(-c2nc3cc(C)ccn3c2NC(=O)c2ccc(F)cc2)cc1,i,i,i,-39.8,i
Cc1cc(C)c2c(=O)[nH]c(SCC(=O)Nc3ccc(N(C)C)cc3)nc2n1,i,i,i,-35.2,i
COc1ccccc1N1N=C(c2ccc([N+](=O)[O-])cc2)CC1c1ccccc1 (stereo unspecified),i,i,i,i,63
CCOc1ccc(CCNC(=O)C(O)c2ccccc2)cc1 (stereo unspecified),i,i,i,i,i
Cc1ccc(N2CCN(c3ncnc4onc(-c5ccc(F)cc5)c34)CC2)c(C)c1,i,i,i,i,i
COc1ccc(CN2CCN(c3ccc(F)cc3)CC2)c(OC)c1OC,i,i,i,i,i
CCCc1cc(=O)n2[nH]c(NCc3c(F)cccc3Cl)nc2n1,i,i,i,-30.2!,i
Cc1cccc(CS(=O)(=O)CC2Nc3ccc(C(=O)NCc4ccccc4Cl)cc3NC2=O)c1 (stereo unspecified),i,i,i,i,i
CCOC(=O)Cc1csc(NC(=O)C(C)c2ccc([N+](=O)[O-])cc2)n1 (stereo unspecified),i,i,i,-38,58
COc1ccc(C2=CC(c3ccc(F)cc3)n3nnnc3N2)cc1 (stereo unspecified),i,i,i,i,i
CCOc1cc(Cn2c(-c3ccc(O)c(OCC)c3)nc3ccccc32)ccc1O,i,i,i,nt,i
Cc1ccc(NC(=O)C(C)c2cccc(C(=O)c3ccccc3)c2)cc1O (stereo unspecified),i,i,i,-32,i
Cc1cc(F)ccc1S(=O)(=O)NCC(c1ccco1)S(=O)(=O)c1cccs1 (stereo unspecified),i,i,i,nt,i
CC1=C(C(=O)Nc2cccnc2)C(c2ccc(F)cc2)n2nc(SCc3ccccc3F)nc2N1 (stereo unspecified),i,i,i,i,i
CCc1ccc(OCC(=O)Nc2ccncc2)c(Br)c1,i,i,i,i,i
CC(C1CC2CCC1C2)n1c(COc2ccccc2F)nnc1SCC(N)=O (stereo unspecified),i,i,i,i,89
SMILES,D1 potentiator,TRHR agonist,TRHR PAM,D1 antagonist,D1 ag
CCCCN(Cc1nc2ccccc2c(=O)[nH]1)C(=O)COc1ccc(F)cc1Cl,i,i,i,-41.7,i
COc1ccc(N2C(=O)NC(NS(=O)(=O)c3ccccc3)(C(F)(F)F)C2=O)cc1 (stereo unspecified),i,i,i,i,i
COc1cc(OC)c(CN2CCN(c3ccc(F)cc3)CC2)cc1Br,i,i,i,-31,i
Cc1onc(-c2ccccc2)c1C(=O)NNC(=O)c1ccccc1,i,i,i,i,i
COc1ccc2nc(N/C(N)=N/C(=S)Nc3ccccc3)nc(C)c2c1,i,i,i,i,i
O=C(NCCc1ccccc1Cl)c1ccc2c(c1)nc1n2CCOC1,i,i,i,i,i
Fc1cccc(CSc2nc(NCCc3ccccc3)c3ccccc3n2)c1,i,i,i,-46,i
O=C(O)CSCCc1ccccn1,i,i,i,-82,i
Cc1cc(C)c(S(=O)(=O)NCCC2CCCN2C)c(C)c1 (stereo unspecified),i,i,i,-30.5,i
Cc1oc(C(=O)Nc2ccc(O)cc2)cc1COc1ccccc1,i,i,i,-32,i
Cc1ccc(CSCc2ccc(C(=O)NCCc3ccc(Cl)cc3)o2)cc1,i,i,i,-41,i
CC(=O)Nc1ccc(Sc2ncccc2C(=O)Nc2ccc(OC(F)(F)F)cc2)cn1,i,i,i,-60,115
COc1cccc(C(=O)Nc2ccc(C(=O)O)cc2)c1,i,i,i,i,i
CCOC(=O)C1=C(c2ccccc2)N=c2s/c(=C\c3ccco3)c(=O)n2C1c1cccs1 (stereo unspecified),i,i,i,i,i
CCc1ccc(NC(=O)CCS(=O)(=O)c2ccc3c(c2)oc(=O)n3C)cc1,i,i,i,-37,i
CCOc1ccc(NC(=O)Cn2nnc(-c3nc(-c4ccncc4)no3)c2N)cc1,i,i,i,i,i
O=[N+]([O-])c1ccc(N2CCN(c3ccccc3O)CC2)c(Cl)c1,i,i,i,-36,i
COc1cc(CNn2cnnc2)ccc1OCC(=O)NC(C)(C)C,i,i,i,-79.1,i
Cc1cccn2c(=O)c3cc(C#N)c(=N)n(CCN4CCOCC4)c3nc12,i,i,32,i,i
CC12CCC(C(=O)Nc3nccs3)(OC1=O)C2(C)C (stereo unspecified),i,i,i,-31.1,i
CCCCNC(=O)C1c2ccccc2Oc2ccccc21,i,i,i,i,i
COc1ccc(C(=O)NCCOc2cccc(Oc3ccccc3)c2)cc1OC,i,i,i,-44,i
CCc1ccc(-n2c(=O)c3cccnc3n2CC(=O)NCc2ccc(C)cc2)cc1,i,i,i,i,i
Cc1ccc(CNc2nc3c(S(=O)(=O)c4ccccc4)nnn3c3ccsc23)cc1,i,i,i,i,i
O=C(CCCN1C(=O)CCC1=O)Nc1ccc(Br)cc1F,i,i,i,-32,i
SMILES,D1 potentiator,TRHR agonist,TRHR PAM,D1 antagonist,D1 ag
COc1cc2c(-c3ccc(C)cc3)nc3c(c(C)nn3-c3ccccc3)c2cc1OC,i,i,i,i,i
Cc1cc(C)n2nc(SCC(=O)Nc3ccc(S(=O)(=O)N(C)C)cc3)nc2n1,i,i,i,-39,i
COc1ccc2c(CNCCc3ccc(SC)cc3)c(C(=O)O)n(Cc3ccc(F)cc3)c2c1,i,i,i,i,i
Cc1cnc(NS(=O)(=O)c2ccc(Cl)cc2)c(Br)c1,i,i,i,-38.5,i
O=C(CNc1ccc2ccccc2c1)N/N=C/c1ccc(OC(=O)/C=C/c2ccco2)cc1,i,i,i,i,i
Cn1cc(CNCC2CCCO2)c(-c2ccc(Oc3ccccc3)cc2)n1 (stereo unspecified),i,i,i,i,46
O=C1OCC2=C1C(c1ccc(F)cc1)CC(=O)N2c1ccc(F)cc1 (stereo unspecified),i,i,i,i,i
CN1CCN(C2=Cc3ccccc3Sc3cc(F)c(Cl)cc32)CC1,i,i,i,-70,i
COc1ccc(C(=O)NCc2c(C)oc(C)c2C(=O)O)cc1,i,i,39,i,i
CS(=O)(=O)c1ncc(Cl)c(C(=O)Nc2ccc(OC(F)F)cc2)n1,i,i,i,-38,i
COc1ccc(CCNC(=O)COC(=O)c2ccc(C)s2)cc1OC,i,i,i,-33,i
